# eIF4H inh: human eIF4H binding inhibitors, primary screen, translation initiation inhibitor project, biochemical, uHTS, fluorescence polarization; inhibition, % at 35 µM; eIF4H fluorescence polarization binding assay; AID 2012, 2009; actives 0.94% (n = 290,000);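 also: calls also rest on retests at 20 µM and on dose response follow-up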
# MEX-5 binding: MEX-5 zinc finger RNA-binding disruptors – biochemical, C. elegans, fluorescence polarization, MLPCN library, primary screen; Zinc finger protein mex-5 (Caenorhabditis elegans), Q9XUB2; actives 0.38% (n = 300,000); MEX-5/FITC-TCR2 RNA binding; active compounds read low; activity score (negative = inhibition of binding), % at 10 µM; AID 1832, 2009;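 active = inhibition past about -25% in most replicates, and total fluorescence under double the plate's negative control median, limit read from the data; inconclusive = replicates evenly split on the limit, or fluorescence at least double controls; inactive = too little inhibition in most replicates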;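 also: 0% = DMSO and -100% = 5 µM competing unlabeled TCR2 RNA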
# EBV gp42 block: Epstein-Barr virus gp42 inhibitors, primary screen, biochemical, uHTS, fluorescence polarization. Glycoprotein 42 (Epstein-Barr virus (strain AG876)), Q1HVG2. Fluorescence polarization binding assay, mP read-out. inhibition, % (tested at 21.74 µM). actives 0.42% (n = 220,000). AID 1085, 2008; in the data active = inhibition above about 50%
# PABP FP inh: PABP poly(A) RNA binding inhibitors, primary screen, biochemical, fluorescence polarization, uHTS; calls only at 35 µM; actives 1% (n = 290,000); Polyadenylate-binding protein 1 (Homo sapiens), P11940;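 also: calls also rest on retests at 20 µM and on dose response follow-up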
# Target sequence (P11940 whole entry, looked up): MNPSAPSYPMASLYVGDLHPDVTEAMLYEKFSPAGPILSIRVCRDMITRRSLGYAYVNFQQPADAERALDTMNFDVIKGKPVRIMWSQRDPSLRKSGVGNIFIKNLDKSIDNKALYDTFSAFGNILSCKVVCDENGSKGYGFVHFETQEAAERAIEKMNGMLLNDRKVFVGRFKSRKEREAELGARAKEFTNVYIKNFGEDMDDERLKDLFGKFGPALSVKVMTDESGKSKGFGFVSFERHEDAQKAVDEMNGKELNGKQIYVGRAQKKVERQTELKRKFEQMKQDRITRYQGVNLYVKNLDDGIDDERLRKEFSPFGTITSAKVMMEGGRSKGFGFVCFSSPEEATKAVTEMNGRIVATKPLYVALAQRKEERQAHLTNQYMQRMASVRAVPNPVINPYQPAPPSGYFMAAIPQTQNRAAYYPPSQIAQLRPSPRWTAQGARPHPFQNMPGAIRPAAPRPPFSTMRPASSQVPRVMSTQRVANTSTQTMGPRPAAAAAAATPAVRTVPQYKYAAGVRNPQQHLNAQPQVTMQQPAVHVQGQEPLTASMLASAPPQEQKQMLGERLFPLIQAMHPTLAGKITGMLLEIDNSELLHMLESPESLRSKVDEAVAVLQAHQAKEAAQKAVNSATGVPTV
# PABP1 MLLE inh: inhibitors of PABP1 MLLE–PAM2 peptide binding, primary screen, biochemical, fluorescence polarization, FITC-PAM2, GST-MLLE; AID 588489, 2011; inhibition, % at 20 µM; actives 0.36% (n = 360,000); in the data active = inhibition above about 35%, passing the limit was not always enough;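 also: plate controls were DMSO wells with GST-MLLE for no effect and wells lacking GST-MLLE protein for full effect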
# Active calls of the source: *; i = inactive; ? = inconclusive; · = not tested or not shown; + = active, no number. In the library only some 1.8% were active in any assay of this set; here they are far more common. Unless noted, no rule for the calls is given here.
SMILES,eIF4H inh,MEX-5 binding,EBV gp42 block,PABP FP inh,PABP1 MLLE inh
Cc1sc2ncnc(Nc3ccccc3)c2c1C,-2,2,-1,i,3
O=C(NC(=S)Nc1ccccc1C(=O)O)c1cncc(Br)c1,-15,-2,·,i,20
CCCCNC(=O)c1cc2c(=O)n3cccc(C)c3nc2n1C,-13,·,·,i,·
N#Cc1c(-c2ccco2)cc(-c2cccnc2)nc1N,96*,-1,2,+,-13
COc1ccc(OCCN2CCC(C(=O)NC(c3ccc(Cl)cc3)c3ncccc3C)CC2)cc1 (stereo not drawn),·,·,·,·,20
O=C(OCc1cn([C@H]2C[C@H](c3ccccc3)N(Cc3cccs3)C[C@@H]2O)nn1)c1ccccc1,·,·,·,·,-1
O=C(Nc1cccs1)Nc1c(F)c(F)cc(F)c1F,69*,1,-15,+,12
N#C/C(=C/c1ccco1)C(N)=S,57*,-1,-3,+,15
CCOC(=O)c1sc(N=NC2=C(O)CC(C)(C)CC2=O)c(C(=O)OCC)c1C,60*,6,14,i,49
O=C(/C=C/c1ccco1)c1ccc(NC(=O)C23CC4CC(CC(C4)C2)C3)cc1,?,5,-37,+,-12
OC[C@@H]1CN(Cc2cccnc2)C[C@H](n2cnc3c(N4CCN(c5ccccc5)CC4)ncnc32)O1,·,·,·,·,11
COC(=O)c1ccc(C2C(C(=O)c3cc4ccccc4o3)=C(O)C(=O)N2c2cc(C)on2)cc1 (stereo not drawn),?,0,·,+,-35
Cc1cc(C(=O)N/N=C/c2ccc(-c3cccc(Cl)c3Cl)o2)n[nH]1,-8,-38*,-66,i,-11
C=Cc1ccc(Cn2c(C)c(C(=O)NCc3ccccc3C(F)(F)F)sc2=O)cc1,·,·,·,·,12
CCc1nc2ccc(C(=O)NCc3ccc4c(c3)OCO4)cn2c1N(C)Cc1cccs1,·,·,·,·,-17
CCCOc1ccc(N2C(=O)CC(NNC(=O)c3ccc(COc4ccccc4)o3)C2=O)cc1 (stereo not drawn),-9,-2,-11,+,12
Cc1cccc(NC(=S)NC(=O)Cc2ccccc2)c1C,3,2,·,i,21
O=C1CC(c2ccccc2)CC(=O)C1Sc1ccc(Cl)cc1 (stereo not drawn),-1,-2,-5,i,42*
COC(=O)CCC(=O)OC1(C)C(=O)C=C2C=C(c3ccsc3)OC=C2C1=O (stereo not drawn),·,-41*,·,·,-22
CON/C=N/C(=S)Nc1ncc(C(F)(F)F)cc1Cl,-8,2,-7,i,42*
O=C(CSc1ccc(-c2ccco2)nn1)NCc1ccccc1,97*,1,-9,+,32
Cn1nc(C(C)(C)C)cc1C(=O)N1CCCCC1c1cc(C(=O)Nc2ccc3c(c2)OCO3)no1 (stereo not drawn),·,·,·,·,-1
COc1ccc(-c2cc3ccccc3n2CC(O)CN2CCC(C)CC2)cc1 (stereo not drawn),?,-3,0,i,2
O=c1c2ccccc2ncn1CCCSc1ccc(Cl)cc1,-3,1,12,i,-11
COc1ccc(NC(=O)CC2Sc3ncnn3C2=O)cc1 (stereo not drawn),-16,2,-8,i,43*
SMILES,eIF4H inh,MEX-5 binding,EBV gp42 block,PABP FP inh,PABP1 MLLE inh
CCOC(=O)C1(C)CCCN1C(=O)c1ccc(OC)c(F)c1 (stereo not drawn),·,·,·,·,7
CCOC(=O)CSc1nc(C2CC2)nc2ccccc12,-4,1,-4,i,36*
CC1CC(C)CN(C(C(=O)NC2CCCCC2)c2cc3ccccc3o2)C1 (stereo not drawn),·,·,·,·,-5
CC1(OC(=O)CCc2ccccc2)C(=O)C=C2C=C3CCCN3C=C2C1=O (stereo not drawn),83*,-10,-4,+,3
Cc1ccc(C(=O)NCCc2nnc3ccc(SCC(=O)Nc4nnc(C)s4)nn23)cc1,·,·,·,·,4
Cc1ccc(C2=NN(S(=O)(=O)c3ccccc3)C(c3ccco3)C2)cc1 (stereo not drawn),·,·,·,·,2
O=C(NCc1ccccc1)c1cc(C2CCCCN2C(=O)c2cccs2)on1 (stereo not drawn),·,·,·,·,-6
Nc1nc(-c2ccco2)cs1,79*,0,1,+,-5
COc1ccccc1NC(=O)/C=C\c1ccco1,6,-3,·,i,7
